Data on 101 compounds can be found in PubChem BioAssay AID493035 (The Scripps Research Institute Molecular Screening Center, 2011).

Hit rate of the full screen: of about 2,000 compounds, about 45 (2%) were called active.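 Rule for the calls: active = inhibition above the mean of all tested compounds plus 3 SD (cut at about 49% in these data); inactive = the rest.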 The entries come from a sample that favours actives as a whole.

In general, inhibition refers to the drop in the measured response relative to a control, in per cent.

The target in this experiment is Perilipin-5 (Homo sapiens) + 1-acylglycerol-3-phosphate O-acyltransferase ABHD5 (Homo sapiens) (UniProt Q00G26+Q8WTS1). Briefly: blockers of ABHD5 binding to perilipin-5 – cell lysate, split luciferase complementation, luminescence, NIH validation set, pilot screen (AID 493035).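 Note: 0% = DMSO only wells while the 100% control is not stated.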 As to conditions: split G. princeps luciferase complementation, lysates, 4 h; at 7.9 µM, hits give high values.
Perilipin-5 (Homo sapiens) + 1-acylglycerol-3-phosphate O-acyltransferase ABHD5 (Homo sapiens), sequence (Q00G26 whole entry, looked up): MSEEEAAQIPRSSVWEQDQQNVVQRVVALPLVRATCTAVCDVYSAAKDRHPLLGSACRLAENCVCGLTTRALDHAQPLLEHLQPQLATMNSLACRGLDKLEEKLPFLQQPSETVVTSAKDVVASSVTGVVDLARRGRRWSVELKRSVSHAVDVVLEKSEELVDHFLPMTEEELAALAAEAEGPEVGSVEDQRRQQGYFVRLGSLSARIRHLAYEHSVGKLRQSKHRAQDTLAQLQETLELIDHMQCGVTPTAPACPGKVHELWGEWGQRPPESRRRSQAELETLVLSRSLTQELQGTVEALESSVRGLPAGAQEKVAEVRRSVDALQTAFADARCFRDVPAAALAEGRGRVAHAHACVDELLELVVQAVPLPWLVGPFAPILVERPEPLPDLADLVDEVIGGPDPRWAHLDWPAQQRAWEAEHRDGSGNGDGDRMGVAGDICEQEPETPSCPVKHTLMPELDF
Perilipin-5 (Homo sapiens) + 1-acylglycerol-3-phosphate O-acyltransferase ABHD5 (Homo sapiens), sequence (Q8WTS1 whole entry, looked up): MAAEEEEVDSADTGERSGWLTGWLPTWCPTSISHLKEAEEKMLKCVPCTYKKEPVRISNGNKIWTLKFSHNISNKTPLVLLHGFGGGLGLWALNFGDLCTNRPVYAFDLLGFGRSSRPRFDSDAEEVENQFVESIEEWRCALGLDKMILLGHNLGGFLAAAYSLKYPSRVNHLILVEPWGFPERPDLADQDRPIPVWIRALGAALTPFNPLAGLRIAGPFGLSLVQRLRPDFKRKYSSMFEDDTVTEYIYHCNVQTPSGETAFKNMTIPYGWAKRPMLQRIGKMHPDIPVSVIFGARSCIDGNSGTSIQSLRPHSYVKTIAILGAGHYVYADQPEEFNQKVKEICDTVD
For the compound `CCOC(=O)C(=Cc1ccccc1OC)C(=O)OCC`, the inhibition is 47.9% (active).

In the case of `CCOC(=O)C(Cc1cc(C(C)=O)ccc1OC(C)C)C(=O)OCC`, the inhibition is -3.49% (inactive).

For the compound `C/C(=N\NC(=O)c1ccccc1[N+](=O)[O-])c1ccc(Br)s1`, the inhibition was -7.54% (inactive).

As to `COc1ccc(C(=O)Nc2ccccc2C(=O)NC(Cc2c[nH]c3ccccc23)C(=O)O)cc1` (stereo unspecified), the inhibition was 1.79% (inactive).

Consider `Cc1ccc2[nH]c3c(=O)n(CCCN4CCN(C)CC4)cnc3c2c1`, for which the inhibition was -5.12% (inactive).

On to `COC(=O)c1ccc(=O)n(Cc2ccco2)c1`, for which the inhibition was 18.6% (inactive).

In the case of `CC(=O)N[C@@H](CS)C(=O)O`, the inhibition was -2.08% (inactive).

Take `CC/C(=C1/C(=O)CC(C)(C)C(C(=O)OC)C1=O)N1CCCC1` (stereo unspecified): the inhibition is 6.45% (inactive).

As to `COc1ccc(NC(=O)C2CSC3c4ccccc4C(=O)N23)cc1` (stereo unspecified), the inhibition is 4.85% (inactive).

As to `CC(C)C[C@H](NC(=O)[C@@H]1Cc2ccccc2CN1C(=O)OC(C)(C)C)C(=O)NCC1CCC(C(=O)O)CC1` (stereo partly specified), the inhibition was -1.68% (inactive).

As for `O=C(CN1CC[n+]2c(-c3cccs3)csc21)c1ccc(Br)cc1`, the inhibition was 51.8% (active).

For `O=C(/C=C/c1ccc2c(c1)OCO2)NCc1ccc(F)cc1`, the inhibition is 1.71% (inactive).

In the case of `COc1ccc(C2CC(c3c(O)cc(C)oc3=O)=NCCS2)c(OC)c1` (stereo unspecified), the inhibition is 22.5% (inactive).

Take `O=C(/C=C/c1ccc2c(c1)OCCCO2)c1ccc2ccccc2c1O`: the inhibition was 26.6% (inactive).

Turning to `OC[C@@H](O)[C@@H](O[C@H]1O[C@H](CO)[C@@H](O)[C@H](O)[C@H]1O)[C@H](O)[C@@H](O)CO`, the inhibition was -8.59% (inactive).

With `COc1ccc(-c2nc(NC(C)=O)sc2-c2ccc(OC)cc2)cc1`, the inhibition was 2.96% (inactive).

Turning to `Cn1cc(/C=C/C(=O)c2ccccc2)c2ccccc21`, the inhibition was 13.7% (inactive).

In the case of `CCn1c2ccccc2c2cc(CC(N)=O)ccc21`, the inhibition is -7.62% (inactive).

On to `COc1ccc(O)c(C2=Nc3ccccc3N=C(c3ccccc3)C2)c1`, for which the inhibition was -11.4% (inactive).

With `COc1ccc(C(=O)/C=C/c2cc(C(=O)O)cc3c2OCOC3)c(O)c1`, the inhibition was 70.3% (active).

As to `CCc1cc(=O)oc2cc3occ(-c4ccc(OC)c(F)c4)c3cc12`, the inhibition was 14.2% (inactive).

Regarding `CC12COC3(C(=O)Nc4ccc(F)cc4)CC1CCC32C` (stereo unspecified), the inhibition was -5.49% (inactive).

In the case of `CCN(CC)C(=O)c1sc(NC(=O)c2c(OC)cccc2OC)c(C#N)c1C`, the inhibition is -4.18% (inactive).

Take `CCOc1ccc(CC2c3cc(OCC)c(OCC)cc3CCN2C(=O)CN2CCN(C)CC2)cc1OCC` (stereo unspecified): the inhibition is -0.88% (inactive).

Turning to `Cc1ccc(S(=O)(=O)NC(=O)Nc2cc(C)ccc2F)cc1`, the inhibition was -7.32% (inactive).

Regarding `COc1ccc(C2C(=O)c3ccccc3C2=O)cc1`, the inhibition was -1.24% (inactive).

For the compound `COc1ccc(C)cc1S(=O)(=O)Nc1ccc(F)cc1`, the inhibition is 0.68% (inactive).

`COc1ccc(/C=C2\CCc3ccccc3C2=O)c(OC)c1OC`: the inhibition is -7.62% (inactive).

On to `Cc1ccc(S(=O)(=O)N[C@@H](Cc2ccccc2)C(=O)CCl)cc1`, for which the inhibition is 84.4% (active).

As for `O=C(O)CCCCCCNC(=O)c1cncc(O)c1`, the inhibition was -6.1% (inactive).

Regarding `CC(C)=CC/C=C1\CCC(C(=O)O)C(C(=O)O)C1` (stereo unspecified), the inhibition is 1.14% (inactive).

Take `CS(=O)(=O)Oc1ccc2c(c1)O/C(=C\C=C\c1ccccc1)C2=O`: the inhibition is 53.5% (active).

As to `C=CCOc1ccc(C(=O)CC)cc1OC`, the inhibition is -3.26% (inactive).

In the case of `O=C1c2ccccc2C2(c3ccccc3)NCCN12` (stereo unspecified), the inhibition is 0.12% (inactive).

With `COc1ccc(NC(=O)C2C(=O)N(CCO)C3(C)CC2c2ccccc2O3)cc1` (stereo unspecified), the inhibition is -8.28% (inactive).

As to `O=c1c(-c2ccc3c(c2)OCCO3)coc2cc(OC3OC(CO)C(O)C(O)C3O)ccc12` (stereo unspecified), the inhibition is -6.25% (inactive).

Take `COc1ccc(C(=O)COc2ccc(F)cc2)c(O)c1`: the inhibition was -6.5% (inactive).

Take `COC(=O)[C@@H](N)CS`: the inhibition is 78.9% (active).

Turning to `COc1cccc(OCC(O)CO)c1` (stereo unspecified), the inhibition is -6.51% (inactive).

For the compound `CC(C)CCOCC(=O)Nc1cccc(C(=O)O)c1`, the inhibition is -0.57% (inactive).

`COc1ccc2c(c1)C=CC1(O2)N(CCO)c2ccccc2C1(C)C` (stereo unspecified): the inhibition is 50.9% (active).

`O=C(O)C1CCN(C(=O)COc2ccc3c4c(c(=O)oc3c2)CCC4)CC1`: the inhibition was -5.81% (inactive).

For the compound `COc1ccccc1C(CCN(Cc1ccccc1)C(C)=O)c1ccco1` (stereo unspecified), the inhibition is 7.01% (inactive).

`CCOC(=O)c1c(C)oc2cc(Br)c(OC(C)C(=O)OCC)cc12` (stereo unspecified): the inhibition was -0.05% (inactive).

In the case of `COc1ccc(/C=C/C(=O)c2cc3cccc(OC)c3oc2=O)cc1`, the inhibition is 69.5% (active).

For `CC12CCC(C(=O)N3CCc4ccccc43)(CC1=O)C2(C)C` (stereo unspecified), the inhibition was -4.02% (inactive).

Take `Cn1c(=O)oc2cc(S(=O)(=O)N3CCc4ccccc4C3)ccc21`: the inhibition is -0.05% (inactive).

Regarding `C[C@]12CC[C@@H]3c4ccc(O)cc4C(=O)C[C@H]3[C@@H]1CC[C@@H]2O`, the inhibition was 9.16% (inactive).

`O=C(/C=C/c1ccc(Cl)cc1)NCCc1ccccc1`: the inhibition was 1.1% (inactive).

Take `O=C(O)CCSCCC(=O)O`: the inhibition is 2.26% (inactive).

`COc1ccccc1/C=C/C(=O)OCCN1CCOCC1`: the inhibition is -8.59% (inactive).

With `Cc1ccc(S(=O)(=O)Nc2ccc(S(=O)(=O)Nc3cc(C)nc(C)n3)cc2)cc1`, the inhibition is 4.03% (inactive).

As to `COC(=O)c1ccc(C(=O)OC)c(NC(=O)C(C)C)c1`, the inhibition was -13.5% (inactive).

On to `CCCCc1oc2ccccc2c1C(=O)c1cc(I)c(OCCN(CC)CC)c(I)c1`, for which the inhibition is -3.91% (inactive).

Turning to `O=C(Nc1ccc(Oc2c(F)c(F)c(F)c(F)c2F)cc1)OC1CCN2Cc3ccccc3N=C12` (stereo unspecified), the inhibition was 69.3% (active).

As to `NC(N)=N/N=C/c1ccc(OS(=O)(=O)c2ccccc2)cc1`, the inhibition was -1.57% (inactive).

As to `CCOC(=O)C(=O)N1CCN(c2ccccc2OC)CC1`, the inhibition is -5.55% (inactive).

On to `CC(C)(C)N1NC2(CCCCC2)NC1=S`, for which the inhibition is 6.12% (inactive).

On to `CC12CCCCN1CCCc1c2[nH]c2ccccc12` (stereo unspecified), for which the inhibition was 6.67% (inactive).

As to `CC(C)CN1CCN(Cc2ccc(C#CC(C)(C)O)cc2)CC1CCO` (stereo unspecified), the inhibition was 1.45% (inactive).

For `COc1ccc(-c2cc(C(=O)N3CCOCC3)c3cc(C)ccc3n2)cc1`, the inhibition was -3.27% (inactive).

As for `CCOC(=O)C1=C(C)NC(C)=C(C(=O)OC)C1c1cccc([N+](=O)[O-])c1` (stereo unspecified), the inhibition is 3.99% (inactive).

For `COc1ccc2nc(C)cc(Nc3ccccc3O)c2c1`, the inhibition was -5.57% (inactive).

Turning to `CCOC(=O)C1=C(C)N[C@@]2(O)c3ccccc3C(=O)[C@@]12O`, the inhibition was 10.3% (inactive).

As for `O=C1CCCCCN1Cc1ccccc1`, the inhibition is 9.82% (inactive).

As for `CCn1cc(CN2N=C(C)CC2c2ccccc2)c(C)n1` (stereo unspecified), the inhibition is 2.34% (inactive).

As to `Nc1cc(-c2ccncc2)c[nH]c1=O`, the inhibition is 75.3% (active).

As for `CCNC(=O)C12CCC(C)(C(=O)O1)C2(C)C` (stereo unspecified), the inhibition was -5.33% (inactive).

On to `CC(=O)N(CCC(Cc1ccccc1)c1ccco1)Cc1ccco1` (stereo unspecified), for which the inhibition was 39.1% (inactive).

Take `CC(C)OC(=O)CC1C(=O)NCCN1C(=S)NC(=O)c1cccs1` (stereo unspecified): the inhibition is -6.51% (inactive).

In the case of `CCN1/C(=C/C=C/C=C/c2sc3ccccc3[n+]2CC)Sc2ccccc21`, the inhibition was 70.5% (active).

Take `CC1(C)c2ccccc2N2CC(=O)NC21/C=C/c1ccco1` (stereo unspecified): the inhibition was 50.2% (active).

`O=C(NCc1ccc(N2CCCC2=O)cc1)c1ccc(F)cc1`: the inhibition was 7.2% (inactive).

As for `COc1ccccc1CCn1cnc2c3cc(C)ccc3n(C)c2c1=O`, the inhibition was 12.2% (inactive).

As for `O=C(O)c1ccc(C(=O)C(=O)c2ccccc2)cc1`, the inhibition was -3.75% (inactive).

On to `O=C(NCCO)c1ccc2[nH]c3ccccc3c2c1`, for which the inhibition is -4.84% (inactive).

`CC1=CC(C)(C)N2C(=O)C3(NCCc4c3[nH]c3ccccc43)c3cc(C)cc1c32` (stereo unspecified): the inhibition is -1.07% (inactive).

`COc1ccc(CN(CCC(c2ccccc2)c2ccc(OC(C)C)cc2)C(=O)CCl)cc1OC` (stereo unspecified): the inhibition is 67% (active).

As to `C=CCC1(O)C(=O)N2C(=C1C(=O)N1CCOCC1)c1ccccc1CC2(C)C` (stereo unspecified), the inhibition is 0.31% (inactive).

Take `O=C(/C=C/c1ccccc1)NC(=O)c1ccccc1O`: the inhibition is 12.7% (inactive).

As for `CCS(=O)(=O)Nc1cc(OC)c(OC)cc1Cc1nccc2cc(OC)c(OC)cc12`, the inhibition was -5.76% (inactive).

For `O=C(/C=C/c1ccc2c(c1)OCO2)c1ccccn1`, the inhibition was 55.7% (active).

In the case of `COc1ccc(/C=C/C(=O)Nc2ccccc2C(=O)O)cc1OC`, the inhibition is -12.4% (inactive).

Regarding `COC(=O)C1=C(C)NC(C)=C([N+](=O)[O-])C1c1ccccc1C(F)(F)F` (stereo unspecified), the inhibition was -2.75% (inactive).

With `O=C1C=CC(=O)C(C2=C3C(=O)N(CCc4ccccc4)CC(=O)N3CCC2)=C1`, the inhibition was 74.5% (active).

For the compound `O=C(CCCN1C(=O)/C(=C\c2cccs2)SC1=S)Nc1ccccn1`, the inhibition is -1.47% (inactive).

With `Nc1ccc2cn[nH]c2c1`, the inhibition was -10.6% (inactive).

Regarding `CN1/C(=C\C=Nc2ccccc2)C(C)(C)c2ccccc21`, the inhibition is 14.1% (inactive).

On to `O=C(O)c1cc(-c2ccccc2)nc2ccccc12`, for which the inhibition is -2.12% (inactive).

For `CCc1ccc(/C=C2\Oc3cc(OC(=O)N4CCOCC4)ccc3C2=O)cc1`, the inhibition was 17.7% (inactive).

On to `O=C(CCCN1C(=O)/C(=C\c2cccc(Br)c2)SC1=S)Nc1cccnc1`, for which the inhibition was 28.1% (inactive).

With `NC(=O)c1c(-c2ccccc2)oc2ccc(O)cc12`, the inhibition is -5.91% (inactive).

In the case of `CCc1c(C)c2ccc(OCC(=O)OC(C)C)c(C)c2oc1=O`, the inhibition was -3.95% (inactive).

With `Cc1cc(=O)c2c(O)c(O)ccc2o1`, the inhibition was -3.3% (inactive).

For `Cc1ccccc1OCCSc1nc2ncnc(N)c2[nH]1`, the inhibition is -10.3% (inactive).

With `COc1ccc(-c2c3c(=O)n(C)c(=O)n(C)c3cn2C2CCCCC2)cc1`, the inhibition is 7.04% (inactive).

Turning to `O=C(O)CCn1c(=S)n(CCC(=O)O)c2ccccc21`, the inhibition is 8.91% (inactive).

As to `O=C(O)CCCCCN1C(=O)C(=O)/C(=C(/O)c2ccccc2)C1c1ccccc1` (stereo unspecified), the inhibition is -14.1% (inactive).

Turning to `O=C(c1cccnc1)N1N=C(C2CC2)CC1(O)C(F)(F)F` (stereo unspecified), the inhibition is 2.77% (inactive).

Consider `Cc1ccc(N2C(=O)c3ccccc3C2=O)cc1C`, for which the inhibition was -3.44% (inactive).

Take `O=C(c1ccco1)N(CCC(c1ccccc1)c1ccco1)Cc1ccco1` (stereo unspecified): the inhibition is 58.6% (active).
